Measurements from PubChem BioAssay (EPA / NIEHS).
The source made the active and inactive calls. How the source made its calls: active means hit-call score of the fitted dose curve at least 0.9, where 1 is the maximum; inactive means score below 0.9.

These compounds were tested on Intercellular Adhesion Molecule 1 (ICAM1), ICAM1 (gene 3383) (assay: BSK_3C_ICAM1: BioMAP Diversity Plus: 3C Assay for Intercellular Adhesion Molecule 1 (ICAM1) Biomarker Activity (AID 2283003)). Conditions: primary human endothelial cells (HUVEC); actives raise or lower the signal.
Procedure: BSK_3C is a cell-based, multiplexed-readout assay that uses umbilical vein endothelium, a human vascular primary cell, with measurements taken at 24 hours after chemical dosing in a 96-well plate.BSK_3C_ICAM1 is an assay component measured in the BSK_3C assay. It measures ICAM-1 antibody related to regulation of gene expression using ELISA technology.Data from the assay component BSK_3C_ICAM1 was analyzed into 1 assay endpoint. This assay endpoint, BSK_3C_ICAM1, was analyzed with bidirectional fitting relative to DMSO as the negative control and baseline of activity. Using a type of binding reporter, gain or loss-of-signal activity can be used to understand changes in the signaling as they relate to the gene ICAM1. Furthermore, this assay endpoint can be referred to as a primary readout, because this assay has produced multiple assay endpoints where this one serves a signaling function. To generalize the intended target to other relatable targets, this assay endpoint is annotated to the cell adhesion molecules intended target family, where the subfamily is Immunoglobulin CAM.
The levels of cell surface (or secreted, indicated by the prefix "s") biomarker endpoints were measured by ELISA. Overt cytotoxicity to cells in confluent adherent cultures (all systems other than the BT system) was assessed by measuring total protein levels using sulforhodamine B (SRB) staining in parallel cultures at the time of biomarker measurements, indicated as SRB endpoints. For proliferation assays for adherent cell types, individual cell types are cultured at sub-confluence and relative cell numbers quantified by SRB staining at time points optimized for each system (48 h: 3C and CASM3C systems; 72 h: BT and HDF3CGF systems; 96 h: SAg system). SRB was performed by staining cells with 0.1% SRB after fixation with 10% TCA and reading wells at 560 nm.Viability and proliferation of PBMC (T cells) was quantified by Alamar Blue reduction for the SAg and BT systems. For PBMC viability (referred to as PBMC Cytotoxicity within the assay endpoint names), cells were plated (75,000/well in a 96-well plate) and then chemical samples added for 1 h before addition of activators, SEB and TSST-1 (20 ng/mL final concentration each). Cells were incubated for 90 h. Then, Alamar Blue (20 uL/well) (Invitrogen, Cat DAL1100) was added for 6 h, and the plates were read with a fluorescence microplate reader at 546/580 nm (excitation/emission). For PBMC proliferation, cells were plated and activated as above but incubated for only 16 h prior to addition of Alamar Blue. Plates were read after 6 h.

Row | SMILES | outcome | AC50
1 | CCOP(=O)(NC(C)C)Oc1ccc(SC)c(C)c1 (stereo not given) | inactive | 
2 | CCc1cccc(C)c1N(C(=O)CCl)C(C)COC (stereo not given) | inactive | 
3 | COc1cccc(C(=O)NN(C(=O)c2cc(C)cc(C)c2)C(C)(C)C)c1C | inactive | 
4 | CC(Oc1cccc(Cl)c1)C(=O)O (stereo not given) | inactive | 
5 | Nc1nc(N)nc(NC2CC2)n1 | inactive | 
6 | CCOP(=O)(SC(C)CC)N1CCSC1=O (stereo not given) | inactive | 
7 | CN(C)NC(=O)CCC(=O)O | inactive | 
8 | CN(C)[C@@H]1C(=O)C(C(N)=O)=C(O)[C@@]2(O)C(=O)C3=C(O)c4c(O)cccc4[C@@](C)(O)[C@H]3[C@H](O)[C@@H]12 | inactive | 
9 | CSc1nc(NC(C)C)nc(NC(C)C)n1 | inactive | 
10 | CN(C)C(=O)Nc1cccc(C(F)(F)F)c1 | inactive | 
11 | CC(C)=CC1C(C(=O)OCN2C(=O)C3=C(CCCC3)C2=O)C1(C)C (stereo not given) | inactive | 
12 | CC1=NNC(=O)N(/N=C/c2cccnc2)C1 | inactive | 
13 | CCOP(=S)(OCC)OC(Cl)C(Cl)(Cl)Cl (stereo not given) | inactive | 
14 | CC(C)[C@H](C(=O)O[C@H](C#N)c1cccc(Oc2ccccc2)c1)c1ccc(Cl)cc1 | inactive | 
15 | Cc1cc(C2CC2)nc(Nc2ccccc2)n1 | inactive | 
16 | CCc1cccc(CC)c1N(COC)C(=O)CCl | inactive | 
17 | COP(=O)(OC)SCn1c(=O)oc2cc(Cl)cnc21 | inactive | 
18 | CON=C(C(=O)OC)c1ccccc1CON=C(C)c1cccc(C(F)(F)F)c1 | inactive | 
19 | CCOP(=S)(Oc1cnc(C(C)(C)C)nc1)OC(C)C (stereo not given) | inactive | 
20 | CCC(CC)Nc1c([N+](=O)[O-])cc(C)c(C)c1[N+](=O)[O-] | inactive | 

Row | SMILES | outcome | AC50
21 | C[N+]1(C)CCCCC1 | inactive | 
22 | O=C(O)c1cc(Oc2ccc(C(F)(F)F)cc2Cl)ccc1[N+](=O)[O-] | inactive | 
23 | Nc1c(Cl)cc([N+](=O)[O-])cc1Cl | inactive | 
24 | CCCCN(CC)c1c([N+](=O)[O-])cc(C(F)(F)F)cc1[N+](=O)[O-] | inactive | 
25 | CCCOc1nn(C(=O)NS(=O)(=O)c2ccccc2C(=O)OC)c(=O)n1C | inactive | 
26 | COc1ccc(C(=CC(=O)N2CCOCC2)c2ccc(Cl)cc2)cc1OC | inactive | 
27 | Cc1nn(-c2cc(NS(C)(=O)=O)c(Cl)cc2Cl)c(=O)n1C(F)F | inactive | 
28 | CNC(=O)Oc1cccc2c1OC(C)(C)O2 | inactive | 
29 | CN1COCN(Cc2cnc(Cl)s2)C1=N[N+](=O)[O-] | inactive | 
30 | COP(=O)(NC(C)=O)SC (stereo not given) | inactive | 
31 | CC(C1CC1)C(O)(Cn1cncn1)c1ccc(Cl)cc1 (stereo not given) | inactive | 
32 | CCCCSP(=O)(SCCCC)SCCCC | inactive | 
33 | CCC(=O)Nc1ccc(Cl)c(Cl)c1 | inactive | 
34 | CC(=NC#N)N(C)Cc1ccc(Cl)nc1 | inactive | 
35 | CCC(=NOC/C=C/Cl)C1=C(O)CC(C2CCOCC2)CC1=O (stereo not given) | inactive | 
36 | COP(=O)(OC)C(O)C(Cl)(Cl)Cl (stereo not given) | inactive | 
37 | CC[C@H](C)[C@H]1O[C@]2(C=C[C@@H]1C)C[C@@H]1C[C@@H](C/C=C(\C)[C@@H](O[C@H]3C[C@H](OC)[C@@H](O[C@H]4C[C@H](OC)[C@@H](NC)[C@H](C)O4)[C@H](C)O3)[C@@H](C)/C=C/C=C3\CO[C@@H]4[C@H](O)C(C)=C[C@@H](C(=O)O1)[C@]34O)O2 |  | 9.48 µM (active)
38 | CCCSP(=O)(OCC)SCCC | inactive | 
39 | S=C1NCCN1 | inactive | 
40 | CCNc1nc(Cl)nc(NC(C)(C)C#N)n1 | inactive | 
